Laboratory results: PubChem BioAssay (Tox21)
Inconclusive results are not listed. Active and inactive are the calls of the source. Calls follow the shape of the dose curve; as a rule, active = well fitted activation curve with a large enough effect in the signal ratio in the repeat runs (not every such curve was filed as active); inconclusive = weak or mixed curves, or effect the other way; inactive = no such curve, though single readings can be large or run the other way; the % refers to the signal ratio.

assay: qHTS assay for small molecule agonists of the antioxidant response element (ARE) signaling pathway (AID 743202); details: HepG2 ARE-bla reporter, beta-lactamase FRET, 16 h; series mostly up to 73.3 µM; activation: at the top concentration
Source text: U.S. Tox21 Program National Center for Advancing Translational Sciences [NCATS] NIH Chemical Genomics Center [NCGC] U.S. Environmental Protection Agency [EPA] National Institutes of Environmental Health Sciences [NIEHS] National Toxicology Program [NTP] U.S. Food and Drug Administration [FDA] Tox21 Assay Overview: Oxidative stress has been implicated in the pathogenesis of a variety of diseases ranging from cancer to neurodegeneration. The antioxidant response element (ARE) signaling pathway plays an important role in the amelioration of oxidative stress. The CellSensor ARE-bla HepG2 cell line (Invitrogen) can be used for analyzing the Nrf2/antioxidant response signaling pathway. Nrf2 (NF-E2-related factor 2) and Nrf1 are transcription factors that bind to AREs and activate these genes. The CellSensor ARE-bla Hep G2 cell line contains a beta-lactamase reporter gene under control of the Antioxidant Response Element (ARE) stably integrated into HepG2 cells. The activation of the report gene under culture conditions can be detected by fluorescence intensity. This cell line has been used to screen the Tox21 10K compound library to identify agonists that induce oxidative stress.
Tox21 Assay Protocol Summary: The ARE-bla cells were dispensed at 2,000 cells/5 ul/well in 1536-well black wall/clear bottom plates using a Multidrop dispenser. After the assay plates were incubated at a 37 C/5% CO2 incubator for 5 hours, 23 nL of compounds dissolved in DMSO, positive controls or DMSO only was transferred to the assay plate by a pin tool. The plates were incubated at 37 C for 16 hours. After 1 uL of LiveBLAzer B/G FRET substrate was added using a Flying Reagent Dispenser, the plates were incubated at room temperature for 2 hours, and fluorescence intensity was measured by an Envision plate reader.
% is scaled to controls: 0 for no effect and ±100 for the full control effect; potency is read from the fitted curve at half-maximal effect.

SMILES	Potency	activation
O=C1Nc2ccc(Cl)cc2[C@@](C#CC2CC2)(C(F)(F)F)O1	13.3 µM (active)	–
C1CC(COCC2CO2)CCC1COCC1CO1 (stereo not given)	54.5 µM (active)	–
Cc1ccc2ccc3cccc4ccc1c2c34	–	-10.8% (inactive)
C=C(C)C(=O)OCCC[Si](Cl)(Cl)Cl	–	-7.19% [at 94.8 µM] (inactive)
Cc1c(C(=O)O)cccc1[N+](=O)[O-]	–	4.92% [at 94.8 µM] (inactive)
CN(C)c1ccc(N=NS(=O)(=O)O)cc1	8.63 µM (active)	–
CCCCCCCC/C=C\CCCCCCCC(=O)OCCOC(=O)CCCCCCC/C=C\CCCCCCCC	–	16.3% [at 94.8 µM] (inactive)
CCCCCCCOC(=O)c1ccc(O)cc1	–	10.1% (inactive)
COC(=O)[C@]1(C)CCC[C@@]2(C)[C@H]1CC=C1C=C(C(C)C)CC[C@@H]12	61.1 µM (active)	–
CCCN(CCc1cccs1)[C@H]1CCc2c(O)cccc2C1	–	11.5% (inactive)
CC(CN(C)C)CN1c2ccccc2CCc2ccccc21 (stereo not given)	–	-10.1% (inactive)
N[C@@H](CSSC[C@H](N)C(=O)O)C(=O)O	–	9.27% [at 0.756 µM] (inactive)
C[C@@H]1CC[C@H]2C(C)(C)[C@H]3C[C@@]12CC[C@@]3(C)O	–	15.5% (inactive)
CN(C)CCOC(c1ccccc1)c1ccccc1 (tested in a mixture with another compound)	–	-10.5% [at 94.8 µM] (inactive)
CC(C)(c1cc(Br)c(O)c(Br)c1)c1cc(Br)c(O)c(Br)c1	23 µM (active)	–
O=C(O)CCCCCCC(=O)O	–	12% [at 94.8 µM] (inactive)
C/C=C/C=N/NC(=O)c1ccncc1	6.68 µM (active)	–
CCN(CC)CCOC(=O)C1(C2CCCCC2)CCCCC1	–	7.95% (inactive)
c1cc(OCC2CO2)cc(OCC2CO2)c1 (stereo not given)	30.4 µM (active)	–
CCCSS/C(CCO)=C(\C)N(C=O)Cc1cnc(C)nc1N	–	-1.42% (inactive)

SMILES	Potency	activation
NC(=O)C(=O)N/N=C/c1ccc([N+](=O)[O-])o1	29.8 µM (active)	–
CCN(CC)c1ccc(N)cc1	12.5 µM (active)	–
CCc1cccc(C)c1	–	-0.252% [at 94.8 µM] (inactive)
Cc1cn[nH]c1	–	3.26% (inactive)
CC1CCCNC1 (stereo not given)	–	-5.98% (inactive)
Cc1cccc(Br)c1	–	-9.6% [at 94.8 µM] (inactive)
CCO[Si](CCCSSSSCCC[Si](OCC)(OCC)OCC)(OCC)OCC	–	13.5% (inactive)
COc1cc(C(=O)NS(=O)(=O)c2ccccc2C)ccc1Cc1cn(C)c2ccc(NC(=O)OC3CCCC3)cc12	29.8 µM (active)	–
NCCCC(O)(P(=O)(O)O)P(=O)(O)O	–	-12.9% (inactive)
CC(C)=C1CC[C@@H](C)CC1=O	–	11.4% (inactive)
CCCCCCC(C)OC(=O)COc1nc(F)c(Cl)c(N)c1Cl (stereo not given)	–	1.01% (inactive)
CC(=O)OC(OC(C)=O)c1ccc([N+](=O)[O-])o1	15.6 µM (active)	–
Nc1ncnc2c1ncn2[C@@H]1O[C@H](COP(=O)(O)O)[C@@H](O)[C@H]1O	–	-3.04% (inactive)
O=Nc1ccc(NO)cc1	6.36 µM (active)	–
Cn1cnc2ncnc(N)c21	–	-0.463% (inactive)
C=C1C(C)(C)[C@@]2(Cl)C(Cl)[C@]1(Cl)C(Cl)(Cl)C2(Cl)Cl (stereo not given in full)	7.56 µM (active)	–
CCCCCCOc1ccc(O)cc1	27.3 µM (active)	–
COC(=O)CC#N	–	-0.178% [at 94.8 µM] (inactive)
CCCCOC(=O)C(C)CC (stereo not given)	–	12.3% (inactive)
c1ccc(Sc2ccccc2)cc1	–	9.06% (inactive)
